# In the library only some 2.3% were active in any assay of this set; here they are far more common.
# Tau fil binding: tau filament binding; Potency, µM (titrated, usually from 57.1 µM), without a hit: at the top dose activity change, negative = inhibition; AID 596; recombinant tau filaments, thioflavin S fluorescence, 15 h; filaments grown with octadecylsulfate alongside compound; 71,000 compounds, 2% hits; P10636;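 note: potency is the fitted concentration of half-maximal effect; % is set by controls: 0 for no effect and ±100 for the full control effect; actives lower thioflavin S fluorescence by blocking filaments or displacing dye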
# Target sequence (P10636 whole entry, looked up): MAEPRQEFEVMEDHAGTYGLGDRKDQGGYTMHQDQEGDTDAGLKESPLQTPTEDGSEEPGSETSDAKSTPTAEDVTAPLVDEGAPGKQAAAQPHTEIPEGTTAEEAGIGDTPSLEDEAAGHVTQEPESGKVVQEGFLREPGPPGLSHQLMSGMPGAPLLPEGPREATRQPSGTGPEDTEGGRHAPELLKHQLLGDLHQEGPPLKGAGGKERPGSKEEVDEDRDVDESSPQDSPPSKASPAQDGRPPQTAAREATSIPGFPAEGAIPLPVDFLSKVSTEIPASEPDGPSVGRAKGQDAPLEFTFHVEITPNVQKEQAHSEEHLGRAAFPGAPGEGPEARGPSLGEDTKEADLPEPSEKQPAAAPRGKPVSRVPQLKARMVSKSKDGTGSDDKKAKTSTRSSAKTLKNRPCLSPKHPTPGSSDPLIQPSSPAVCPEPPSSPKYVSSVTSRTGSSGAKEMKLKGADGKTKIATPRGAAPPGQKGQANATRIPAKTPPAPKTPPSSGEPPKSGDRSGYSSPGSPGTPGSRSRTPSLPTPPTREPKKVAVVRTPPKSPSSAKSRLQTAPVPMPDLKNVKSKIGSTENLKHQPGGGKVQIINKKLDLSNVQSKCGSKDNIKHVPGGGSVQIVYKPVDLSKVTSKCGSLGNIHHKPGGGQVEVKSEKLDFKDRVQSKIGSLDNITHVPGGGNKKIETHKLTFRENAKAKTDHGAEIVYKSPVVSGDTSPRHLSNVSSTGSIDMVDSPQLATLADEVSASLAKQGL
#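 Assay mix: 1 uM His-tagged tau, 30 uM sodium octadecylsulfate, thioflavine S dye in HEPES/NaCl/DTT buffer. Compound is added prior to the inducer. Fluorescence after 15 h at 37 C.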
# BRCT inh red: disrupts BRCA1 BRCT binding to phosphoprotein, red fluorophore readout | P38398 | BRCT-phosphopeptide binding, red fluorescence polarization | Potency, µM (titrated, usually from 76.9 µM), without a hit: at the highest dose activity change, negative = inhibition, actives largely listed as inhibitors | 75,000 compounds, 0.03% hits | AID 892; note: % is set by controls: 0 for no effect and ±100 for the full control effect
#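 Rhodamine-labelled pBACH1 10-mer (100 nM) bound to BRCT domain (100 nM) at pH 7.3; compounds incubated 12 min room temperature, polarization read. Free peptide defines full inhibition; unlabelled decapeptide titrated as control.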
# Hsp90 Hop PPI: changes Hsp90-Hop TPR2A binding signal, up or down | AlphaScreen TPR2A-His6 binding biotin-Hsp90 C-terminal peptide | Potency, µM (titrated, usually from 57 µM), for the others: at the top dose activity change, negative = inhibition | 71,000 compounds, 0.44% hits; active = well fitted curve in either direction with a large enough effect; inconclusive = small, poorly fitted or top-dose-only effect, or another doubt; note: potency is the fitted concentration of half-maximal effect; % is set by controls: 0 for no effect and ±100 for the full control effect
# Pol III holo inh: blocks replication by bacterial DNA polymerase III holoenzyme; reconstituted DNA polymerase III holoenzyme replication, biochemical; Potency, µM (doses to about 57.1 µM), inactives show top-dose activity change, negative = inhibition; 71,000 compounds, 0.25% hits; note: potency is the fitted concentration of half-maximal effect; % is set by controls: 0 for no effect and ±100 for the full control effect
#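 Reconstituted *E. coli* holoenzyme (0.35 nM Pol III, 1 nM beta, 154 nM SSB, 2 nM primase) was preincubated with compound for 15 min at RT. Synthesis on 1.4 nM ssM13Gori ran 35 min, then was stopped with PicoGreen/EDTA and read as dsDNA fluorescence.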
# TsaE inh: displaces an ADP probe from E. coli YjeE (TsaE); P0AF67; purified YjeE enzyme, qHTS inhibition assay; Potency, µM; 71,000 compounds, 0.05% hits; AID 605
#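 Purified YjeE (10 uM) with BODIPY Texas Red-labeled ADP probe (2 uM); compounds pin-transferred, 15 min at room temperature. Binding inhibition read as decreased fluorescence polarization; ADP titration as control.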
# BRCT PPI green: blocks human BRCA1 BRCT binding to phosphopeptide, green readout | BRCA1 BRCT-phosphopeptide binding, green fluorescence polarization | Potency, µM (doses to about 76.9 µM), for the others: at the highest dose activity change, negative = inhibition, usual class: inhibitors | 75,000 compounds, 0.05% hits | AID 875;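 note: potency is the fitted concentration of half-maximal effect; plate controls were peptide without protein for full effect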
#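 Compounds were incubated for 12 min at room temperature with a complex of 100 nM fluorescein-tagged pBACH1 decapeptide and 250 nM His-tagged BRCT protein. Buffer was phosphate pH 7.3 with EDTA, DTT and Tween 20. Disruption of binding lowers the polarization signal.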
# * = called active by the depositor; i = inactive; ? = inconclusive; / = not tested or not shown; ! = not active in a repeat; [ ] = dose if it differs, or a comment. Unless noted, calls come from the whole dose curve; as a rule, active = well fitted curve in the direction sought with a large enough effect; inconclusive = small, poorly fitted or top-dose-only effect, or another doubt; inactive = no such curve, though single readings can be large; an effect the other way counts as inactive or inconclusive.
SMILES,Tau fil binding,BRCT inh red,Hsp90 Hop PPI,Pol III holo inh,TsaE inh,BRCT PPI green
CC(=O)O[C@@H]1C(=O)[C@@]2(C)[C@H](O)C[C@H]3OC[C@]3(OC(C)=O)[C@@H]2[C@H](OC(=O)c2ccccc2)[C@@]2(O)C[C@H](OC(=O)[C@@H](O)[C@@H](NC(=O)c3ccccc3)c3ccccc3)C(C)=C1C2(C)C (stereo in doubt),-6.0%[25.6 µM],-0.8%[34.4 µM],1.0%[26 µM],-6.0%[25.6 µM],i,-1.2%[34.4 µM]
O=C(O)[C@H]1CCCC[C@@H]1C(=O)Nc1nc2ccccc2[nH]1,6.2%[11.4 µM],-0.2%[15.4 µM],0.6%[11 µM],9.9%[11.4 µM],i,1.1%[15.4 µM]
Cc1cc(N2CCOCC2)c2c(N)c(C)cc(C)c2n1,15.8µM*,0.6%,-6.8%,-6.5%,i,-0.5%
c1ccc2c(N3CCCC3)nc(-c3ccncc3)nc2c1,13.2%,-5.3%,1.9%,-6.3%,i,2.9%
COc1ccc2nc(C)cc(N3CCOCC3)c2c1,-16.5%,-0.8%,-1.4%,-4.2%,i,0.4%
CC(C)c1ccc(Cn2ccc3c4c(N)nc(NC5CC5)nc4ccc32)cc1,i,-0.8%,-14.1%,-5.6%,i,-0.4%
Oc1ccc(CNc2ccccc2F)c2cccnc12,-4.9%,-0.6%,5.01µM*,-2.6%,i,-2.0%
COC(=O)c1ccc(Sc2ccc(C)cc2)c(N)c1,-12.5%,0.2%,6.5%,4.4%,i,-1.9%
c1ccc2c(c1)[nH]c1nc(SCCN3CCOCC3)nnc12,-19.1%,0.5%,-2.6%,-1.2%,i,-0.5%
CCc1cccc2c1NC(=O)[C@]21[C@@H]2C(=O)N(Cc3ccccc3)C(=O)[C@@H]2[C@@H]2CCCN21,25.1µM*,1.1%,-11.4%,-1.6%,i,1.6%
CCCn1c(-c2ccc(F)cc2)nc2c(NCCN(CC)CC)nc(C)nc21,11.0%,-1.8%,1.7%,-0.1%,i,-1.2%
Cc1cc(N)n2ncc(-c3ccccc3)c2n1,-20.3%,-2.9%,3.6%,-4.2%,i,-5.0%
CCOC(=O)C1=C(C)NC(=O)N[C@@H]1c1coc2cc(C)cc(C)c2c1=O,14.2%[11.4 µM],-1.4%[15.4 µM],-3.0%[11 µM],0.4%[11.4 µM],i,0.5%[15.4 µM]
COc1ccc2oc(=O)c(C(=O)N3CCN(c4ccccc4)CC3)cc2c1,-8.9%,0.5%,-4.1%,3.4%,i,0.9%
Cc1c(Cl)ccc2c1NC(=O)[C@]21[C@@H]2C(=O)N(Cc3ccccc3)C(=O)[C@@H]2[C@@H]2CCCN21,25.1µM*,-0.7%,-17.0%,-2.5%,i,3.9%
NC(=O)c1cc[n+](CC2=C(C(=O)O)N3C(=O)C(NC(=O)C(c4ccccc4)S(=O)(=O)[O-])C3SC2)cc1 (centres undefined),/,-0.7%,/,/,/,-2.3%[3.08 µM]
Cc1ccc(OCC(=O)Nc2ccc(N3CCCC3)cc2)cc1C,1.58µM*,0.2%,?,-2.8%[11.4 µM],i,-1.7%
Cc1cccc(OCC(=O)Nc2ccc(N3CCCC3)cc2)c1C,?,0.3%,?,1.9%[11.4 µM],i,-0.9%
CCCCCOC(=O)c1cc(=O)[nH]c2ccccc12,10µM*,-0.8%,0.8%,-7.5%,i,-1.7%
O=C(Nc1ccc(-n2nncc2-c2ccco2)cc1)c1cccc(F)c1,?,-0.1%,-9.4%,1.0%,i,-2.1%
CCN=c1scc(-c2ccc3c(c2)NC(=O)CO3)n1N=C1CCCC1,12.6µM*,0.1%,?,2.1%,i,3.6%
O=C(NC1CCCCC1)NC1CCCCC1,/,2.4%,/,/,/,0.4%[3.08 µM]
O=C(CSc1nnc(-c2cccs2)n1CC1CCCO1)c1cc2ccccc2o1 (centres undefined),15.8µM*,2.3%,-8.1%,0.1%,i,19.9%
Cc1ccnc(NC(=O)C2CCN(S(=O)(=O)c3cccc4nsnc34)CC2)c1,-85.8%,0.3%,-10.9%,-5.2%,i,0.3%
O=C1C2C3C=CC(C3)C2C(=O)N1c1ccncc1 (centres undefined),-8.1%,-1.2%,-2.2%,0.6%,i,-2.8%
SMILES,Tau fil binding,BRCT inh red,Hsp90 Hop PPI,Pol III holo inh,TsaE inh,BRCT PPI green
N#CC1=C(N)SC2(CCCCC2)SC1c1ccccc1 (centres undefined),20µM*,-2.5%,-1.8%,7.2%,i,-0.4%
CC(C)(C)CC(C)(C)c1cc(O)c(O)c(CN2CCCCC2)c1,?,1.4%[15.4 µM],-7.3%[11 µM],-11.2%[11.4 µM],i,0.3%[15.4 µM]
COc1ccccc1C[C@@H](Cc1nc2ccccc2[nH]1)c1nc2ccccc2[nH]1,44.3%,/,0.7%,-4.2%,i,/
COc1ccc2oc(=O)c(C(=O)N3CCN(c4ccccc4C)CC3)cc2c1,15.8µM*,-0.5%,-0.8%,-4.2%,i,-2.3%
CS(=O)(=O)Nc1ccc(Nc2c3ccccc3nc3ccccc23)cc1,1.58µM*,1.0%[15.4 µM],-2.6%[11 µM],-7.8%[11.4 µM],i,-1.6%[15.4 µM]
C=CCn1c2ccccc2c2nnc(SCN3C(=O)c4ccccc4C3=O)nc21,?,0.3%,-9.2%[11 µM],-2.7%[11.4 µM],i,2.2%
CC1(C)CC[C@]2(C(=O)O)CC[C@]3(C)C(=CC[C@@H]4[C@@]5(C)CC[C@H](O)C(C)(C)[C@@H]5CC[C@@]43C)[C@@H]2C1,?,/,-10.7%,-11.1%,i,/
CCC(=O)N[C@@H]1CCc2cccc(OC)c2C1,?,2.1%,2.4%,-8.3%,i,-1.1%
Cc1ccc(-c2csc(NC(=O)c3ccno3)n2)cc1,31.6µM*,-0.8%,-10.8%,-8.0%,i,0.7%
c1ccc(-c2cccc(-c3ccccn3)n2)nc1,-3.2%,1.0%,3.16µM*,1.5%,i,-0.5%
COc1ccc(Cl)cc1NC(=O)C1CCCN(S(=O)(=O)c2cccc3nonc23)C1 (centres undefined),25.1µM*,-0.6%,-7.9%,7.9%,i,3.3%
CCOc1cc(N2CCOCC2)c(OCC)cc1NC(=O)CCS(=O)(=O)c1ccc(Cl)cc1,25.1µM*,-0.7%,-12.1%,-1.9%,i,-1.1%
Cc1ccc(O)c(C(=O)CC(=O)c2cccc(F)c2)c1,2µM*,0.0%,-25.6%[11 µM],1.1%[11.4 µM],i,-3.4%
N[C@@H]1C=CC=C(C(=O)O)C1,2.7%,0.5%,?,-2.6%,i,-2.2%
CCOC(=O)COc1cccc2c(=O)n(CC(=O)N3CCc4ccccc43)ccc12,15.8µM*,0.1%,0.4%,-14.3%,i,-1.3%
Oc1c(CN2CCCCC2)cc(COCc2ccccc2)c2cccnc12,-11.3%,0.5%,2.51µM*,-9.0%,i,-0.4%
CCOC(=O)c1c(C)oc2c1c(C(c1cccnc1)N1CCN(C)CC1)c(O)c1ccccc12 (centres undefined),-0.1%,-0.5%,-2.7%,-3.0%,i,-1.4%
CCOc1cccc(C(=O)Nc2ccc(N(CC)CC)cc2)c1,3.16µM*,0.3%,-26.8%[11 µM],-0.5%[11.4 µM],i,1.3%
Cc1ccc(CNC(=O)c2cc3c(=O)n4cccc(C)c4nc3n(CC3CCCO3)c2=N)cc1 (centres undefined),1.26µM*,0.4%,1.1%,-5.8%,i,0.0%
N=c1c(C(=O)NCc2ccc(F)cc2)cc2c(=O)n3ccccc3nc2n1CC1CCCO1 (centres undefined),3.16µM*,0.7%,-1.8%,-3.2%,i,1.0%
CCOC(=O)N/N=C1/C[C@@H](O)[C@@H](O)[C@@H]2[C@@H]3C(=O)N(C[C@@H]4CCCO4)C(=O)[C@H]3CC[C@H]12,/,-0.6%[15.4 µM],/,/,/,-1.2%[15.4 µM]
O=C(Nc1ccc(-n2nncc2-c2ccco2)cc1)c1cc2ccccc2oc1=O,-21.1%,1.5%,0.7%,12.6µM*,i,-1.2%
CO/N=C(\C(=O)N[C@@H]1C(=O)N2C(C(=O)[O-])=C(C[N+]3(C)CCCC3)CS[C@@H]12)c1csc(N)n1,-2.3%[25.6 µM],0.0%[34.4 µM],-0.4%[26 µM],-6.8%[25.6 µM],i,-2.0%[34.4 µM]
C[C@@H]1CC2(OC(O)[C@]3(C)O[C@H]23)O[C@H]2C[C@@]3(C)[C@@H]4CC[C@H]5C(C)(C)C(O[C@@H]6OC[C@@H](O)[C@H](O)[C@H]6O)CC[C@@]56C[C@@]46CC[C@]3(C)[C@@H]12 (some centres undefined),83.6%,0.1%,-2.7%,-8.7%,i,1.0%

# Bioassay records as filed in PubChem.
